# Data taken from the supplement of paper PMC10338343.
# ± gives the standard deviation. The full ranking holds about 8,200 sequences; the median of “pre-steady-state target cleavage rate” is about 0.024, and the highest 2% start at about 1.3. The sample holds the highest values, similar sequences and a random draw of the others, so the mix is not that of the screen.
# Tested on: MIWI (PIWIL1) piRISC loaded with L1MC piRNA (30 nt)
# Test: pre-steady-state target cleavage rate (min^-1); MIWI and MILI are mouse PIWI proteins and EfPiwi is from a freshwater sponge; tags in brackets are library labels; higher = faster piRNA-guided slicing of the target
# Conditions: guide: L1MC piRNA 5'p-UAACUAAAUACUAUGCAAGCUGUAGGUCCU
# Protocol: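 Cleave-'n-Seq: a library of target RNAs (target site embedded in constant flanks, ACAGCATTCCGCGTTAGTGATATCCG... 5' flank; DNA-blocked outside the site) at 0.1 nM was incubated with 1 nM active mouse MILI or MIWI piRISC (synthetic 5'-monophosphorylated piRNA guide) with or without 500 nM mouse GTSF1 at 33 °C for 1 min to 16 h. Uncleaved targets were sequenced and normalised to non-target controls, and the pooled three trials were fitted to a burst-and-steady-state model to give the pre-steady-state cleavage rate (min^-1; k3 is constrained to at most 1e-4). Sequence is the target site only; target names encode pairing extent (gX:gY) and contiguous / 1-mismatch / 2-mismatch / bulge geometry. Fits with R² ≤ 0 are excluded.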
# [1] = auxiliary factor: 500 nM mouse GTSF1
# [2] = auxiliary factor: none (no GTSF1)
Sequence,pre-steady-state target cleavage rate [1],pre-steady-state target cleavage rate [2]
AGGACCUUCAGCUUGGAUAGUAUUUAGUUA,1.48 ± 0.052,0.0657 ± 0.012
UCCACCUACAGCUUGGAUAGUAUUUAGUUA,1.44 ± 0.056,0.0469 ± 0.0082
AGGACCUACAGCUUGCAUAGUUAAAUCAAA [g10:g30:cont:t1A],0.159 ± 0.046,
UCCUCCUUCUGCUUGCAUAGUAUUUAGUUA,1.18 ± 0.038,0.0546 ± 0.0091
UCCUCCUAACAGCUUGCAUAGUAUUUAGUUA,0.591 ± 0.025,0.0508 ± 0.0092
UGGACGUACAGCUUGCUUAGUAUUUAGUUA,1.37 ± 0.069,0.0454 ± 0.0082
UCCUGGAUGAGCUUGCAUAGUAUUAAGUAA,0.197 ± 0.036,0.0178 ± 0.0055
UGGACCUUCAGCUUGCAAAGUAUUUAGUUA,1.34 ± 0.073,0.0368 ± 0.0084
UCCAGCAACAGCUUGCAUAGUAUUUAGUUA,1.19 ± 0.049,0.0797 ± 0.014
UGGACCUACAGCAUGCAUAGUAUUUAGUAA,0.977 ± 0.075,0.0303 ± 0.0065
UCCUGGAUGUGCUUGCAUGGUAUUUAGUUA,0.209 ± 0.02,0.0348 ± 0.0072
UCCUCCUUACAGCUUGCAUAGUAUUUAGUUA,1.3 ± 0.052,0.0583 ± 0.011
UCGAGGAACAGCUUGCAUAGUAUUUAGUUA,1.02 ± 0.076,0.057 ± 0.011
UCCUGGAUGUCGAACGUAACUAUUUACUUA,< 0.0001,
UCGACCUACAGCUUCGAUAGUAUUUAGUUA,0.911 ± 0.058,0.00251 ± 0.0018
UCGACCUACUGCUUGCAUAGUAUUUACUUA,0.278 ± 0.017,0.0322 ± 0.0038
AGGACCUACUGCUUGCAUAGUAUUUAGAUA,0.471 ± 0.048,0.0411 ± 0.0086
AGGACCUACAGUUUGCAUAGUAUUUAGUUA,1.25 ± 0.073,0.0653 ± 0.0093
UCGACCUACUGCUUGCAUAGUAUUUAGUUA,1.41 ± 0.035,0.0694 ± 0.011
UCCUGGUACAGCUUGCAUAGUAUUUGGUUA,0.449 ± 0.037,0.0417 ± 0.0074
AGCAGCUACAGCUUGCAUAGUAUUUAGUUA,1.37 ± 0.067,0.079 ± 0.016
UCCACCUAGAGCUAGCAUAGUAUUUAGUUA,0.339 ± 0.042,0.0098 ± 0.0019
UCCUGCUACAGCUUGCAUAGUAUUUUGUAA,0.274 ± 0.043,0.009 ± 0.0031
AGGACGAUCAGCUUGCAUAGUAUUUAGUAA,1.02 ± 0.12,0.0692 ± 0.015
UCCUGGAACAGCUUGCAUAGUAUAAACAAA,0.18 ± 0.043,
AGGACCUACAGCUAGCAUAGUAUUUACAAA,0.474 ± 0.071,

Sequence,pre-steady-state target cleavage rate [1],pre-steady-state target cleavage rate [2]
AAGGACCUACAGCUUGCAUAGUAUUUAGUUA,1.29 ± 0.071,0.0755 ± 0.014
AGGACCUACAGCUUGCAUAGUAUUUUAGUUA,1.08 ± 0.058,0.056 ± 0.014
UGGACCUACAGCUUGGCAUAGUAUUUAGUUA,1.01 ± 0.26,0.0197 ± 0.0048
AGGACCAACAGCUUGCAAAGUAUUUAGUUA,1.18 ± 0.038,0.0503 ± 0.01
UAGACCUACAGCUUGCAUAGUAUUUAGUUA,1.31 ± 0.043,0.0672 ± 0.011
AGGACCUACAGCUAUGCAUAGUAUUUAGUUA,0.962 ± 0.052,0.0545 ± 0.011
UCCUGGUAAAGCUUGCAUAGUAUUUAGUUA,0.551 ± 0.037,0.0419 ± 0.0086
AGGACCUACAGCAUGCAUAGUAUUUACAAA,0.526 ± 0.066,0.00349 ± 0.0032
AGGACCUACAACUUGCAUAGUAUUUAGUUA,1.08 ± 0.031,0.0712 ± 0.011
UCCUGCUACAGCAUGGAUAGUAUUUAGUUA,1.13 ± 0.15,0.015 ± 0.0025
UCCUGCUACAGCUUGCAAACUAUUUAGUUA,0.363 ± 0.027,0.00719 ± 0.0031
UCCUGGUACACCUUGCAUAGUAAUUAGUUA,0.546 ± 0.1,0.00728 ± 0.0025
UCGACCUGCAGCUUGCAUAGUAUUUAGUUA,1.41 ± 0.072,0.0674 ± 0.013
UCCUGGAUGUCCUUGCAGAGUAUUUAGUUA,,0.00314 ± 0.002
UCCUGGAUCAGCUUGCUUAGUAUUUAGAAA,0.116 ± 0.021,0.00482 ± 0.0028
UCGAGCAACAGCUUGCAUAGUAUUUAGUUA,1.29 ± 0.044,0.076 ± 0.013
UCCUCCUUCAGCUAGCAUAGUAUUUAGUUA,0.78 ± 0.032,0.0147 ± 0.0034
AGGACCUUCAGCUUGCAUAGUAUAUAGUUA,0.827 ± 0.057,0.0427 ± 0.009
UCCACCUUACAGCUUGCAUAGUAUUUAGUUA,1.03 ± 0.043,0.0654 ± 0.013
UGCACCUACAGCUUGCAUAGUAUUUACUUA,0.46 ± 0.056,0.0724 ± 0.017
UCCACCUACAGUUUGCAUAGUAUUUAGUUA,0.892 ± 0.072,0.0474 ± 0.0076
AGGACCUACAGCUUAGCAUAGUAUUUAGUUA,1.37 ± 0.052,0.0387 ± 0.011
AGGAGGUACAGCUUGCAUAGUAUUUAGAAA,0.324 ± 0.044,0.0123 ± 0.0037
UGGACCUUACAGCUUGCAUAGUAUUUAGUUA,1.58 ± 0.095,0.0853 ± 0.016
AGGACCUACACGAUGCAUAGUAUUUACAAA,0.19 ± 0.025,
UCCUGCUACAGCUCUGCAUAGUAUUUAGUUA,0.851 ± 0.058,0.0138 ± 0.003

Sequence,pre-steady-state target cleavage rate [1],pre-steady-state target cleavage rate [2]
UCCUCCAUGAGCUUGCAUAGUAUUUAGUAA,0.471 ± 0.029,0.0262 ± 0.0057
AGGACCGACAGCUUGCAUAGUAUUUAGUUA,1.21 ± 0.058,0.0903 ± 0.017
UCCUCGAACAGCUUGCAUAGUAUUUAGUAA,0.982 ± 0.042,0.0424 ± 0.008
UGGACCAUCAGCUUGCAUAGUAUUUAGUUA,1.44 ± 0.056,0.101 ± 0.019
AGGACCUACUGCUUGCAAAGUAUUUAGUUA,1.11 ± 0.057,0.0455 ± 0.0095
UCCUGGAACAGCUUGCAUAAGUAUUUAGUUA,0.00489 ± 0.0033,
UCCUGGAUCAGCAUUGCAUAGUAUUUAGUUA,0.875 ± 0.036,0.0165 ± 0.0047
UCGACCUACAGGUUGCAUAGUAUUUACUUA,0.296 ± 0.04,0.025 ± 0.0051
AGGACCUACAGCUUGCAUAGUAUUUAGUUU [g2:g30:cont:t1U],1.64 ± 0.079,0.165 ± 0.036
UCGACGAACAGCUUGCAUAGUAUUUAGUUA,1.38 ± 0.049,0.0836 ± 0.015
UCCUGGUACUGCUUGCAUAGUAAUUAGUUA,0.313 ± 0.047,0.0127 ± 0.0034
UGGACCUACAGCUUGCAUACUAAUUAGUUA,0.154 ± 0.01,0.00958 ± 0.0024
UCCUGGAUGUGCUUGGAUACUAUUUAGUUA,0.031 ± 0.011,0.0033 ± 0.0029
UGGACCUACAGCUUGCAUAGUAUUUAGUUG [g2:g29:cont:t1G],0.456 ± 0.037,0.0555 ± 0.01
AGGACCAACAGCUAGCAUAGUAUUUAGUUA,1.08 ± 0.052,0.038 ± 0.01
AGGACCUUCAGCUUGCAUAGUAUUUUCAAA,0.311 ± 0.038,0.00593 ± 0.0032
UGCAGCUACAGCUUGCAUAGUAUUUAGUUA,1.21 ± 0.081,0.0733 ± 0.013
UCCACCUUGUGCUUGCAUAGUAUUUACAAA,0.0809 ± 0.013,
UGGACCUACAGCUGCAUAGUAUUUAGUUA,1.37 ± 0.11,0.00982 ± 0.0031
UCCACCUACAGCUUGCUUAGUAUUUAGUUA,1.16 ± 0.05,0.0305 ± 0.0053
UCCUCCUACACGUUGCAUAGUAUUUAGUAA,0.507 ± 0.035,0.00568 ± 0.0015
UCGACCUACAGCUUGCAUAGUUAAUUCAAA,0.538 ± 0.15,
UCCACCUACAGCUUGCAUAGUAUUUUCUAA,0.361 ± 0.048,
UCCACCUGCAGCUUGCAUAGUAUUUAGUUA,1.15 ± 0.13,0.0541 ± 0.011
UCCUGGAACAGCUUGCAUAUAUUUAGUUA,0.0784 ± 0.011,0.0034 ± 0.0028
